Here are results for 115 molecules from PubChem BioAssay AID1985 (Southern Research Specialized Biocontainment Screening …, 2009).

The whole screen tested about 2,300 compounds, of which about 1,000 (43%) were called active. No rule for the calls is given here. So high a share suggests a set chosen from earlier hits. Some of the results follow. Measured potencies and affinities stand elsewhere.

The experiment is described as follows: modified counter assay using GFP fluorescence, PhoP regulon inhibitor project, dose response (AID 1985). The settings on record: S. Typhi, 4 h; series mostly up to 150 µM.
For the molecule `COC(=O)c1ccccc1NC(=O)CSc1ncn[nH]1`, the result was inactive.
Take `COc1cccc(C(=O)Nc2cccc(SC)c2)c1`: the call was inactive.
As for `CSc1cccc(NC(=O)/C=C/c2ccco2)c1`, the entry is “inactive”; as for `Cc1ccc(-c2c[n+](Cc3ccc(Cl)c(Cl)c3)c3n2CCC3)cc1`, “inactive”.
With `CC1CCCC(NC(=O)COC(=O)Cc2c[nH]c3ccccc23)C1C` (stereo not given), the molecule was called inactive.
As for `CCC(=O)Nc1nc(C)c(C(=O)N2CCCCC2)s1`, the entry is “inactive”; as for `O=C(N/N=C/c1cccnc1)c1ccc(F)cc1`, “inactive”; as for `CC(/C=C\c1cccnc1)=C/C(=O)O`, “inactive”.
As for `Cc1ccc(C(C)C)c(OCCNC(=O)c2ccccc2O)c1`, the entry is “inactive”; as for `O=C(Nc1ncccc1O)c1c(O)c2ccccc2[nH]c1=O`, “inactive”; as for `CCC(Sc1nccn1C)C(=O)Nc1nnc(C)s1` (stereo not given), “inactive”.
The entry for `OCCN1CCN(Cc2cc(Cl)c3cccnc3c2O)CC1` is “inactive”; for `Cc1ccc(-c2noc(CN3CCCCC3)n2)cc1` it is “inactive”.
Take `Cc1nc(N2CCOCC2)c2c(C)c(C(=O)Nc3ccccc3C(F)(F)F)sc2n1`: the result was inactive.
Turning to `O=c1c2ccccc2nc(COc2ccccc2)n1/N=C/c1ccc(O)cc1O`, the call was inactive.
As for `CCn1c(SCC(=O)Nc2oc(-c3ccccc3)c(-c3ccccc3)c2C#N)nnc1-c1ccco1`, the entry is “inactive”.
As for `CCCC(CCC)C(=O)NCCN1CCOCC1`, the entry is “inactive”; as for `COc1cccc(-c2ccc(SCc3ccccn3)nn2)c1`, “inactive”; as for `Fc1ccc(/C=N/Nc2nc3ccccc3[nH]2)cc1F`, “inactive”.
As for `CC1CCN(CCOCCOc2ccc(Br)cc2Cl)CC1`, the entry is “inactive”; as for `COC(=O)c1cc2sccc2n1Cc1nc(-c2ccc(OC)cc2)oc1C`, “inactive”.
With `Oc1c(CN2CCN(c3ccccn3)CC2)cc(Cl)c2cccnc12`, the call was inactive.
As for `Cc1cc2cc(CNC(=O)C(C)Oc3ccccc3)ccc2n1C` (stereo not given), the result was inactive.
The entry for `CNCCCC1c2ccccc2C=Cc2ccccc21` is “inactive”; for `COc1cc(OC)c(C2CC(=O)N3CN(c4ccccc4)CSC3=C2C#N)cc1OC` (stereo not given) it is “inactive”; for `COc1ccccc1-c1nc(C(F)(F)F)c(OC)o1` it is “inactive”.
The entry for `Cc1nc(C)c(-c2ccc(SCc3ccccc3F)nn2)s1` is “inactive”; for `NC(=O)c1cc(S(=O)(=O)Nc2cccc(F)c2)co1` it is “inactive”; for `CCn1ncc(/C=N\NC(=O)c2csc3ccccc23)c1C` it is “inactive”.
The entry for `COc1ccc(C(=O)N/N=C/c2cccnc2)cc1` is “inactive”; for `O=C(NC1=NCCS1)c1cccc2ccccc12` it is “inactive”; for `Cc1c(/C=N/NC(=O)c2sc3ccccc3c2Cl)cnn1C` it is “inactive”.
In the case of `O=C(NC1CC1)C1CCN(C2CCN(C(=O)Cc3ccc(F)cc3)CC2)CC1`, the outcome was inactive.
The entry for `CN1C(=O)N2CN(C3CCCCC3)CN3C(=O)N(C)C1C23` (stereo not given) is “inactive”; for `CCn1nccc1C(=O)Nc1cc(Cl)cc(Cl)c1` it is “inactive”; for `COc1ccc(C(=O)N2CCN(C(=O)Cc3ccccc3)CC2)cc1OC` it is “inactive”.
The entry for `O=C(CCN1CCC(c2ccccc2)C1)c1ccc2c(c1)OCCO2` (stereo not given) is “inactive”.
As for `O=C(C[n+]1cn(C(F)F)c2ccccc21)c1ccc(Br)cc1`, the entry is “inactive”; as for `O=C(CCN1CCN(c2ccccc2)CC1)c1ccc(Cl)cc1`, “inactive”; as for `CCOC(=O)N1CCN(CCC(=O)c2ccc(Br)cc2)CC1`, “inactive”.
Turning to `CCOC(=O)N1CCN(CC(=O)Nc2ccc(F)cc2F)CC1`, the outcome was inactive.
The entry for `O=C(c1cccs1)N1CCC(N2CCN(c3ccccc3)CC2)CC1` is “inactive”.
The entry for `O=c1[nH]n(-c2ccccc2)c(=O)c2ccccc12` is “inactive”.
On to `CCOc1ccc(S(=O)(=O)N2CCC(C(=O)NCCN3CCOCC3)CC2)cc1C`, for which the molecule was called inactive.
The entry for `O=c1c2ccccc2ncn1Cc1ccc(Cl)cc1` is “inactive”; for `CC(=O)C1=C(O)C(=O)N(CCN2CCOCC2)C1c1ccccc1` (stereo not given) it is “inactive”; for `CCc1ccc(C(=O)CC2(O)C(=O)N(CN3CCOCC3)c3ccccc32)cc1` (stereo not given) it is “inactive”.
As for `O=C(COC(=O)/C=C/c1cccc(C(F)(F)F)c1)NCc1ccccc1`, the entry is “inactive”; as for `CCC[C@H](CN[C@@H](CNC)[C@H](C)CC)NCCc1cc(C(F)(F)F)cc(C(F)(F)F)c1`, “inactive”.
The entry for `COc1cc2c3cc1Oc1cc(ccc1O)C[C@@H]1c4c(cc(OC)c(O)c4Oc4ccc(cc4)C[C@H]3N(C)CC2)CCN1C` is “inactive”; for `Cc1ccc(C(C[N+](=O)[O-])n2nc(C)cc2C)cc1` (stereo not given) it is “inactive”.
As to `CCN1C(=O)NC(c2ccccc2)C1=O` (stereo not given), the outcome was inactive.
As for `CCN(CC)CCCCCCCCOC(=O)c1cc(OC)c(OC)c(OC)c1`, the molecule was classed as inactive.
The entry for `COc1cc(C(c2nnnn2C2CCCC2)N2CCN(C)CC2)cc(OC)c1OC` (stereo not given) is “inactive”.
As for `O=S1(=O)CC=C(CSc2nc3ccccc3[nH]2)C1`, the entry is “inactive”; as for `Cc1ccc(-n2[nH]c(C)c(C=NCc3ccncc3)c2=O)cc1`, “inactive”; as for `Cc1ccnc(NS(=O)(=O)c2ccc(N=CC3=C(O)CC(C)(C)CC3=O)cc2)n1`, “inactive”.
The entry for `CCC(Oc1ccccc1)C(=O)Nc1nnc(S(=O)(=O)N2CCCCC2)s1` (stereo not given) is “inactive”; for `CCOc1ccc(C2CC(=O)NC(SCC(=O)OC)=C2C#N)cc1` (stereo not given) it is “inactive”; for `COc1ccc(-c2cc(C(=O)Nc3ccc(S(=O)(=O)Nc4onc(C)c4C)cc3)c3ccccc3n2)cc1OC` it is “inactive”.
Consider `CCC(CC)C(=O)NCCc1cc2ccc(C)cc2[nH]c1=O`, for which the result was inactive.
As for `O=Cc1ccc(N2CCCCCC2)cc1`, the entry is “inactive”; as for `CCOC(=O)C1=C(C)NC(SCC(N)=O)=C(C#N)C1c1ccncc1` (stereo not given), “inactive”.
`COc1ccccc1C(=O)N1CC2(C)CC1CC(C)(C)C2` (stereo not given): the result was inactive.
For the molecule `COc1ccc(Cl)cc1-c1n[nH]c(=S)o1`, the outcome was inactive.
As for `COc1ccc(-c2nnn(-c3ccc(Cl)cc3Cl)c2N)cc1`, the entry is “inactive”.
In the case of `Clc1ccc(/C=C/c2ncc[nH]2)c(Cl)c1`, the result was inactive.
As for `Clc1ccc2nc(N3CCCCC3)[nH]c2c1`, the entry is “inactive”; as for `CN(C)C(CNc1ccc([N+](=O)[O-])cc1C#N)c1ccccc1` (stereo not given), “inactive”; as for `CCN1CCN(Cc2ccc(NC(=O)c3ccc(C)c(NC(=O)C(=O)c4c[nH]c5ccccc45)c3)cc2C(F)(F)F)CC1`, “inactive”.
As for `COc1ccc(C(=O)C2CCN(CC(=O)Nc3cc(C)cc(C)c3)CC2)cc1`, the entry is “inactive”.
As for `O=C(CSC1=NCCS1)Nc1nc2c(s1)CCCC2`, the entry is “inactive”; as for `Cc1ccc(CNC(=O)CCC(=O)Nc2nnc(C)s2)cc1`, “inactive”.
For the molecule `COc1ccc(CC(=O)Nc2ncc([N+](=O)[O-])s2)cc1OC`, the molecule was called inactive.
`O=C(c1cc2c(s1)-c1ccccc1S(=O)(=O)C2)N1CCN(Cc2ccccc2)CC1`: the molecule was called inactive.
As for `COc1cccc(OC)c1C(=O)Nc1ccc(N2CCN(S(C)(=O)=O)CC2)cc1`, the entry is “inactive”.
The entry for `COCc1ccc(C(=O)Nc2ccc(C(=O)O)cc2)o1` is “inactive”.
Turning to `COC(=O)C1=C(C)N(C2CCCC2)C(=O)C1(NC(C)=O)C(F)(F)F` (stereo not given), the result was inactive.
For the molecule `NC(=O)c1cc(C(=O)c2cccc(Cl)c2Cl)c[nH]1`, the call was inactive.
As for `Cc1cnc(C(=O)Nc2nnc(C)s2)cn1`, the entry is “inactive”.
As for `O=C1C=C(Nc2ccccc2O)c2ccccc2C1=O`, the entry is “inactive”; as for `CCCCCCOc1ccc(N2C(=O)CC(SC(=NCC)NCC)C2=O)cc1` (stereo not given), “inactive”.
The entry for `CCCCOc1ccc(CN2CCC(O)CC2)cc1` is “inactive”; for `O=C1NC(=S)S/C1=C1\Sc2ccccc2N1CCCS(=O)(=O)O` it is “inactive”.
For `CN(C)CCCN1c2ccccc2Sc2ccc(C(F)(F)F)cc21`, the molecule was called inactive.
As for `Cc1nc(-c2ccc(C(=O)N3CCOCC3)cc2)cs1`, the entry is “inactive”.
The entry for `Cc1ccc(C)c(NC(=O)c2ccccc2O)c1` is “inactive”.
As for `O=C(Cc1ccc(F)cc1)NC1CCCC1`, the entry is “inactive”; as for `Cn1ncc(N=Cc2ccccc2O)c1C(=O)N1CCOCC1`, “inactive”; as for `O=C(NC1CCCCC1)c1ccc(S(=O)(=O)NCc2cccnc2)cc1`, “inactive”.
Regarding `Cc1ccc(C)c(OCc2ccc(C(=O)NN)o2)c1`, the molecule was called inactive.
As for `C[C@]1(OC(=O)/C=C/c2ccccc2)C[C@@H](O)[C@]2(O)C=CO[C@@H](O[C@@H]3O[C@H](CO)[C@@H](O)[C@H](O)[C@H]3O)[C@@H]21`, the entry is “inactive”.
As for `C1=Nc2ccccc2CN1c1ccccc1`, the entry is “inactive”; as for `COc1ccc(C(C(=O)Nc2ccc(C(C)C)cc2)N(Cc2ccco2)C(=O)CC2NC(=O)NC2=O)cc1` (stereo not given), “inactive”.
Regarding `Cc1ncc([N+](=O)[O-])n1CC(=O)NC1CCCC1`, the call was inactive.
On to `CC(=O)NS(=O)(=O)c1ccc(Nc2ccc([N+](=O)[O-])c3nonc23)cc1`, for which the molecule was called inactive.
The entry for `CC1=C([N+](=O)[O-])C(c2ccccc2)C2=C(N1)c1ccccc1C2=O` (stereo not given) is “inactive”; for `O=C1CC(=O)CC(c2ccco2)C1` it is “inactive”; for `COc1ccccc1C(=O)Nc1nnc(-c2ccc(F)cc2)o1` it is “inactive”.
As for `N#CC1=C2N=C(N)c3ccccc3N2C2=C(C(=O)CCC2)C1c1cccc(Cl)c1` (stereo not given), the entry is “inactive”.
In the case of `O=C1c2ccccc2NC(c2cccc([N+](=O)[O-])c2)N1CCc1ccccc1` (stereo not given), the call was inactive.
On to `CCS(=O)(=O)N1CCN(C(=O)c2ccco2)CC1`, for which the call was inactive.
The entry for `COc1cc(S(=O)(=O)N2CCN(C(=O)c3ccco3)CC2)c(OC)cc1C` is “inactive”; for `COc1ccccc1NC(=O)Cn1nc(-c2ccncc2)nc1SCC(=O)NC1CCCC1` it is “inactive”; for `O=C(CCNS(=O)(=O)c1cccc2nonc12)N1CCN(c2cccc(Cl)c2)CC1` it is “inactive”.
The entry for `CC1CC(C)CN(S(=O)(=O)c2cccc3cccnc23)C1` (stereo not given) is “inactive”; for `C=CCN(c1ccccc1)S(=O)(=O)c1cccc2cccnc12` it is “inactive”.
As for `CCN(CC)C(=O)C(=O)c1cn(CC(=O)N2CCc3ccccc3C2)c2ccccc12`, the entry is “inactive”.
Turning to `CC(=O)Oc1ccc(C(=O)Nc2ccc3c(c2)C(=O)N(CCC(=O)O)C3=O)cc1`, the molecule was classed as inactive.
As to `Brc1ccc2c(c1)CN1CCCC1=N2`, the call was inactive.
Take `c1ccc(CNc2nc(-c3ccccn3)nc3ccccc23)cc1`: the outcome was inactive.
As for `Cc1n[nH]c(=O)nc1NCCc1ccccc1`, the entry is “inactive”; as for `CCOC(=O)COc1cccc2c(=O)n(CC(=O)N3CCCCC3)ccc12`, “inactive”.
The entry for `CC(=O)CC1OC(=O)C(Br)=C1NCc1ccccc1` (stereo not given) is “inactive”; for `COC(=O)CNc1n[nH]c(=S)[nH]c1=O` it is “inactive”.
